GoLoco inh red = inhibitors of human Gai1-RGS12 GoLoco interaction (red fluorophore); P63096; Gai1:RGS12 GoLoco peptide FP, rhodamine, 10 min; Potency, µM (titrated, usually from 61.6 µM), actives largely listed as inhibitors; actives 0.44% (n = 230,000); AID 880; active = well fitted inhibition curve with a large enough effect, not every such curve was filed as active; inactive = no such curve, though single readings can be large or run the other way; note: nearly all actives have a fitted effect of over 30% in size
Tau fibril FP = inhibitors of human tau fibril formation; Potency, µM (titrated, usually from 57.7 µM), most hits filed as inhibitors; P10636; K18 P301L tau heparin fibrillization, Alexa594 FP, 6 h; AID 1468; actives 0.39% (n = 280,000); note: nearly all actives have a fitted effect of over 55% in size
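Human K18 P301L fragment (15 uM unlabeled plus 0.24 uM Alexa 594-labeled) in 100 mM sodium acetate pH 7 with compound, aggregation induced by 20 uM heparin for 6 hr at 37 C. ThT (30 uM) added for 1 hr, then Alexa 594 FP read.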
TRb SRC2 PPI = TRbeta-SRC2 interaction inhibition; P10828; actives 0.065% (n = 280,000); TRbeta-SRC2 peptide binding, fluorescence polarization; receptor liganded with 1 µM T3; Potency, µM (top dose mostly 106 µM), hits mostly inhibitors; note: nearly all actives have a fitted effect of over 50% in size
Target sequence (P10828 whole entry, looked up): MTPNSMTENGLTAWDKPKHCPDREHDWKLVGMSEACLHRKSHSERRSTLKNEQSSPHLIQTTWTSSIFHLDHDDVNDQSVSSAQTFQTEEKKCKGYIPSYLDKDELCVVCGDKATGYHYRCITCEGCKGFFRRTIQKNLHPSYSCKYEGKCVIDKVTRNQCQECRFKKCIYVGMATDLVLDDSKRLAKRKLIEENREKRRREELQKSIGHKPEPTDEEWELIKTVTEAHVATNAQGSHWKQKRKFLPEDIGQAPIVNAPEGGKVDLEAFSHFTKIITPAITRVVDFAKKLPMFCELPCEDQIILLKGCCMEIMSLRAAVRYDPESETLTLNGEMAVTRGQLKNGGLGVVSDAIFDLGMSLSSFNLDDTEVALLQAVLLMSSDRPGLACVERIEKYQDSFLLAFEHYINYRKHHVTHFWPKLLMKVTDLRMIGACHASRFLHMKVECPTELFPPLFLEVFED
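Quantitative HTS by FP: 0.6 uM TRb LBD, 20 nM labeled SRC2 20-mer, 1 uM T3, 5% DMSO; 5 hr ambient incubation; % activity per concentration and potencies from concentration series.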
TR SRC2 fluor cs = alters Texas Red total fluorescence, flagging assay interference | AID 1479 | Potency, µM (top dose mostly 106 µM) | TRb/SRC2 Texas Red total fluorescence interference | actives 0.29% (n = 280,000); active = well fitted curve in either direction with a large enough effect; inconclusive = small, poorly fitted or top-dose-only effect
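Flags fluorescent or light-absorbing compounds by total fluorescence, S + 2P, at 555 nm excitation and 632 nm emission. Mixture: 20 nM Texas Red SRC2 peptide, 0.6 uM human TRb LBD, 1 uM T3, 5% DMSO; compound exposure 5 h at ambient temperature.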
Tau ThT inhib = tau fibrillization inhibition (ThT binding); P10636; recombinant tau K18 P301L, heparin-induced fibrillization, ThT fluorescence; Potency, µM (highest dose often 57.4 µM), most hits filed as inhibitors; actives 2.1% (n = 270,000); note: nearly all actives have a fitted effect of over 55% in size
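Heparin-induced (20 uM) aggregation of recombinant human K18 P301L tau, 15 uM unlabeled with 0.24 uM labeled, pH 7 acetate buffer, 6 hr at 37 C with compound. Fibrils quantified by 30 uM ThT fluorescence after 1 hr ambient incubation.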
Tau fluor cs = counter-screen for tau fibril formation inhibitors; actives 0.93% (n = 280,000); tau K18 P301L Alexa594 fluorescence, heparin fibrillization; Potency, µM (series often up to 57.7 µM); note: nearly all actives have a fitted effect of over 55% in size
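Human tau K18 P301L (15 uM unlabeled, 0.24 uM Alexa 594-labeled) in 100 mM sodium acetate pH 7 with 20 uM heparin, 6 hr at 37 C. ThT 30 uM added, 1 hr ambient; Alexa 594 FP and total fluorescence read at 555/632 nm.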
Hits are given with their value; n = inactive; u = inconclusive; x = no result given; [ ] = another dose, or the depositor's remark. Shown are actives, neighbours in structure and some others; about 3.1% of the full set was active somewhere. Unless noted, calls come from the whole dose curve; as a rule, active = well fitted curve in the direction sought with a large enough effect; inconclusive = small, poorly fitted or top-dose-only effect, or another doubt; inactive = no such curve, though single readings can be large; an effect the other way counts as inactive or inconclusive.

SMILES	GoLoco inh red	Tau fibril FP	TRb SRC2 PPI	TR SRC2 fluor cs	Tau ThT inhib	Tau fluor cs
Cn1cnc(S(=O)(=O)N2CCC(C(=O)NCc3ccc(Cl)cc3)CC2)c1	x	n	n	n	n	n
O=P(O)(CCc1ccncc1)CN1CCCCC1	n	n	n	n	n	n
COc1ccc([N+](=O)[O-])cc1NC(=O)N(C)Cc1ccco1	n	n	n	n	n	n
COc1ccc(OC)c(NC(=O)c2nc(S(=O)(=O)Cc3ccc(F)cc3)ncc2Cl)c1	x	n	n	n	12.6µM	u
COC(=O)c1[nH]c2cc(C)ccc2c1NC(=O)CN1CCCc2ccccc21	n	u	n	n	u	u
COc1ccc(OC)c(NC(=O)CC(NC(C)=O)c2ccccc2)c1 (centres undefined)	n	n	n	n	n	n
CC(C)(C)c1ccc(OCCOCCn2cnc3ccccc3c2=O)cc1	n	n	n	n	n	n
CCOc1ccccc1NC(=O)CN1C(=O)COc2ccc(S(=O)(=O)N3CCCCC3)cc21	x	n	n	n	n	n
OCCN(CCO)c1ccc(C(c2ccccc2Cl)c2ccc(N(CCO)CCO)cc2Cl)c(Cl)c1	x	n	n	n	u	11µM[quencher]
OCC1OC([S-])[C@H](O)C(O)C1O.[Au+] (some centres undefined)	n	u	u	13µM[quencher]	u	n
CCc1ccc(CNC(=O)c2nn(-c3ccc(C)c(C)c3)nc2CO)cc1	x	n	n	n	n	n
Fc1ccc2[nH]c(-c3cccs3)cc2c1	x	u	n	n	u	11µM[quencher]
COCCN=c1scc(-c2cc(OC)ccc2OC)n1/N=C/c1c[nH]c2ccccc12	n	n	n	n	u	7.94µM[quencher]
O=C(COc1ccccc1Cl)NC(=S)Nc1cccc(NC(=O)c2ccccc2Cl)c1	n	u	n	n	n	n
O=C(/C=C/c1cccs1)Nc1cccnc1	n	n	n	n	n	n
CC1=NC(=O)C(N=Nc2ccccc2)N1c1ccccc1 (centres undefined)	n	u	n	n	u	n
CCOc1ccc(C(=O)Nc2ccc3c(c2)OCCO3)cc1Br	x	n	n	n	u	16µM[quencher]
O=C(Nc1cccc(Cl)c1)c1c(NC(=O)C(F)(F)F)sc2c1CCCC2	x	u	n	n	10µM	u
CSc1cccc(NC(=S)N2CCC(N(C)C3CCCCC3C)CC2)c1 (centres undefined)	n	n	n	n	n	n
O=C1C=CC2=C3c4cc(O)c(O)cc4C[C@]3(O)COC2=C1	0.25µM	u	n	n	16µM	u
CCCCOC(=O)c1ccc(NC(=O)/C=C/c2cccs2)cc1	n	14µM	n	n	n	u
COc1ccccc1NC(=O)c1sc2nc(-c3cc4ccccc4oc3=O)[nH]c(=O)c2c1C	x	n	n	n	n	n
Nn1c(SCC(=O)NC2CCS(=O)(=O)C2)nnc1-c1cccs1 (centres undefined)	n	n	n	n	n	n
Cc1cn(C2OC(COC(=O)c3ccccc3)C(OC(=O)c3ccccc3)C2OC(=O)c2ccccc2)c(=O)[nH]c1=O (centres undefined)	n	n	n	n	n	n
O=C(Nc1ccc(N2CCCC2)cc1)c1cccc(F)c1	n	u	n	n	13µM	u
SMILES	GoLoco inh red	Tau fibril FP	TRb SRC2 PPI	TR SRC2 fluor cs	Tau ThT inhib	Tau fluor cs
COc1cc(NC(=O)COC(=O)CNC(=O)c2ccc(C)cc2)c(C)cc1[N+](=O)[O-]	n	n	n	10µM[quencher]	n	n
O=C1NN(c2ccc(Cl)cc2)C(=O)/C1=C\c1ccc(-c2cccc(C(=O)O)c2)o1	n	u	n	n	7.94µM	10µM[quencher]
CCOC(=O)c1cc(-c2ccccc2)n(-c2cccc(C(=O)Nc3ccc(OC)cc3)c2)c1C	x	n	n	u	n	n
O=S(=O)(c1cccc(-c2csc(N/N=C/c3ccco3)n2)c1)N1CCOCC1	n	n	n	n	14.1µM	12.6µM[quencher]
Cc1ccc(Cn2c(CNS(=O)(=O)c3ccc(F)c(Cl)c3)nc3cccnc32)cc1	x	n	n	n	n	n
CC(=O)N1CCN(c2ccc(NCc3ccc(F)cc3)cc2)CC1	n	u	n	n	25.1µM	u
Cc1cccc(NC(=O)c2ccc(-n3cccn3)c([N+](=O)[O-])c2)c1	x	n	n	n	6.3µM	u
O=C(/C=C/c1cccc([N+](=O)[O-])c1)n1cnc2ccccc21	n	u	n	n	12.6µM	u
